The record followed here is PubChem BioAssay (NCATS).

Results filed as inconclusive are left out. The source made the active and inactive calls. Unless noted, calls come from the whole dose curve; as a rule, active = well fitted curve in the direction sought with a large enough effect; inconclusive = small, poorly fitted or top-dose-only effect, or another doubt; inactive = no such curve, though single readings can be large; an effect the other way counts as inactive or inconclusive.

A short description of assay [1]: qHTS Assay for Identifying Gametocytocidal Compounds (AID 743244).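 For max response: % is set by controls: 0 for no effect and ±100 for the full control effect; actives lower the fluorescent signal which means gametocytes are killed.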 Note: potency is the fitted concentration of half-maximal effect. Conditions: P. falciparum 3D7 stage III-V gametocytes, alamarBlue, 72 h; max response: stronger effect = lower value. The essentials: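 Stage III-V P. falciparum 3D7 gametocytes, 20,000 per well, were exposed to compounds for 72 h at 37C, 5% CO2. AlamarBlue was then added for 24 h and viability was read as fluorescence at Ex 525/Em 598 nm.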
(In general: In qHTS, concentration-response curves come from the screen itself.)

The nature of assay [2]: qHTS profiling for inhibitors of Plasmodium falciparum (3D7) proliferation (AID 743322).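 Note: infected erythrocytes exposed to compound for 72 h before lysis; 100% = DMSO vehicle wells and 0% = 0.29 µM artemisinin.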 To be noted: P. falciparum 3D7 proliferation; at 28.7 µM (top of the series) unless noted. The essentials: (§1)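 Erythrocytes infected with P. falciparum (0.3% parasitemia, 2.5% hematocrit) incubated with compounds 72 h at 37 C, 5% CO2. Lysis with saponin/Triton buffer containing SYBR Green I, overnight at room temperature in the dark; DNA fluorescence (485/535 nm) normalised to 0.29 uM artemisinin and DMSO.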

A short description of assay [3]: qHTS profiling for inhibitors of Plasmodium falciparum (DD2) proliferation (AID 743323; call rule not given here). To be noted: lower = more inhibition; at 28.7 µM (top of the series) unless noted. The essentials: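 Parasite DNA quantified by SYBR Green fluorescence (ex 485, em 535 nm) after saponin/Triton lysis and overnight dark incubation. Cultures: 0.3% parasitemia, 2.5% hematocrit, 72 h, 37 C; data scaled between DMSO and 0.29 uM artemisinin.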

Assay [4] is described as follows: qHTS profiling for inhibitors of Plasmodium falciparum (HB3) proliferation (AID 743324).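 Note: 100% = DMSO vehicle wells and 0% = artemisinin-treated control wells.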 Conditions: Plasmodium falciparum HB3 blood-stage proliferation; at 28.7 µM (top of the series) unless noted. The essentials: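 P. falciparum HB3 grown in erythrocytes (0.3% parasitemia, 2.5% hematocrit final) with compound for 72 h at 37 C, 5% CO2. Parasite DNA detected by SYBR Green after saponin/triton lysis overnight; normalized to 0.29 uM artemisinin and DMSO.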

A short description of assay [5]: qHTS profiling of the MIPE4 collection as inhibitors of Plasmodium falciparum (3D7) proliferation (AID 743344; call rule not given here;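 note: scaled between DMSO vehicle wells and 0.29 µM artemisinin as full inhibition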). Conditions: P. falciparum 3D7 in erythrocytes, SYBR Green DNA fluorescence, 72 h; at 28.5 µM (top of the series) unless noted. In outline:
as §1

The nature of assay [6]: qHTS profiling of the MIPE4 collection as inhibitors of Plasmodium falciparum (DD2) proliferation (AID 743345; call rule not given here). Conditions: P. falciparum Dd2 in erythrocytes, SYBR Green DNA, 72 h; at 28.5 µM (top of the series) unless noted. In outline:
as §1

Assay [7] can be described thus: qHTS profiling of the MIPE4 collection as inhibitors of Plasmodium falciparum (DD2) proliferation (Rep 2) (AID 743346; call rule not given here). To be noted: P. falciparum Dd2 in erythrocytes, SYBR Green DNA, 72 h; at 28.5 µM (top of the series) unless noted. The essentials: as §1
Assay [8] is described as follows: qHTS profiling of the MIPE4 collection as inhibitors of Plasmodium falciparum (HB3) proliferation (AID 743347; call rule not given here;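 note: plate controls were DMSO vehicle wells for no effect and artemisinin wells for full effect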). Conditions: P. falciparum HB3 in erythrocytes, SYBR Green DNA, 72 h; at 28.5 µM (top of the series) unless noted. In outline:
as §1

Assay [9] in a line: qHTS assay for cell viability of the p53RE-bla HCT-116 cell line (AID 743292). Note: % is set by controls: 0 for no effect and ±100 for the full control effect; nearly all actives have a fitted effect of over 55% in size. The essentials: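 After plating at 4,000 cells per well and a 5 h rest at 37 C, HCT-116 cells carrying p53RE-bla received test chemicals in DMSO. Sixteen hours later at 37 C, CellTiter-Glo was added and luminescence recorded following 30 min at room temperature.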
Assay [10] is described as follows: qHTS assay for cell viability of HEK293 cells (AID 743288). Note: % is set by controls: 0 for no effect and ±100 for the full control effect; nearly all actives have a fitted effect of over 50% in size. To be noted: ATP luminescence (CellTiter-Glo), 18 h, stronger effect = lower value. In outline: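 Total intracellular ATP, measured with a luciferase-coupled reagent, indicates the number of viable HEK293 cells. Exposure to test chemicals lasts 18 h at 37 C in 1,536-well format at 2,000 cells/well.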

As for `CN1CCN(CCCN2c3ccccc3Sc3ccc(S(=O)(=O)N(C)C)cc32)CC1`, the Potency in assay [1] is 5.64 µM (active). The remaining parasite growth % (stronger effect = lower value) in assay [2] came out at 1.46% [at 9.63 µM]. This molecule came in with an activity, percent of control in assay [3] of 2.48% [at 9.63 µM]. This molecule yielded a remaining proliferation (% of control), lower = more inhibition in [4] of 1.27% [at 9.63 µM]. Further, in assay [5], the parasite growth, % of DMSO control was 63.5% [at 9.64 µM]. For the same molecule, the parasite growth remaining, % of DMSO control (lower = more inhibition) in assay [6] came to 44% [at 9.64 µM]. The parasite growth, % of control (lower = inhibition) in assay [7] worked out at 48.8% [at 9.64 µM]. The molecule also came in with a growth, % of control in [8] of 68.8% [at 9.64 µM].

On to `CC(=O)O[C@]1(C(C)=O)CC[C@H]2[C@@H]3C[C@H](C)C4=CC(=O)CC[C@]4(C)[C@H]3CC[C@@]21C`, for which the call in [9] was inactive.

For `CC(O)C(=O)O` (stereo not given), the max response in [1] was -6.68% (inactive); in [10], 1.72% (inactive). Further, the result in assay [9] was inactive.

As for `Cc1cc(=O)n(-c2ccccc2)n1C`, the max response in assay [1] is 18.5% (inactive); in assay [10], -2.36% (inactive). Also, in [9], the outcome was inactive.
